This is an account of results in PubChem BioAssay (Tox21).

Test [1] in a line: Caspase-3/7 induction in CHO-K1 cells by small molecules, qHTS cell viability counter screen (AID 1346979). Also: nearly all actives have a fitted effect of over 35% in size. Also: potency is read from the fitted curve at half-maximal effect. Summed up:
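In the same wells as the caspase read, viability of compound-treated wild-type CHO-K1 cells was assessed using CellTiter-Fluor, added after 16hr at 37C and measured by fluorescence following 1hr further incubation.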
(Quantitative high-throughput screening tests each substance at several concentrations.)

Test [2] in a line: Caspase-3/7 induction in CHO-K1 cells by small molecules, qHTS assay (AID 1346980). Also: nearly all actives have a fitted effect of over 15% in size. In a few lines:
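Wild-type CHO-K1 cells exposed to compounds for 17hr at 37 C, 5% CO2. Caspase-3/7 activity then measured by Caspase-Glo 3/7 luminescence after 30min at room temperature.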

The nature of test [3]: Caspase-3/7 induction in HepG2 cells by small molecules, qHTS cell viability counter screen (AID 1346981). Also: nearly all actives have a fitted effect of over 30% in size. Also: potency is read from the fitted curve at half-maximal effect. As to activity change, negative = cytotoxicity: series mostly up to about 92 µM. In a few lines:
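Wild-type HepG2 cells, 2,000/well, settled 5 hr at 37 C, 5% CO2 before compound addition. Viability read by CellTiter-Fluor fluorescence, reagent added after 16 hr compound exposure, then 1 hr at 37C, in the same wells as the caspase read.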

Test [4] has as its target Nuclear receptor subfamily 1 group I member 2 (Homo sapiens) (UniProt O75469). The test can be described thus: Human pregnane X receptor (PXR) small molecule agonists, qHTS assay (AID 1346982). Also: nearly all actives have a fitted effect of over 35% in size. Also: potency is read from the fitted curve at half-maximal effect. In a few lines:
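PXR-Luc HepG2 reporter cells (CYP3A4-driven luciferase) in 5% charcoal-stripped FBS medium, plated 5 h before compound addition, then treated 24 h at 37C. Luciferase read by ONE-Glo luminescence after 30 min at room temperature.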

The target of test [5] is Acetylcholinesterase (Homo sapiens) (UniProt P22303). Kind of test: Acetylcholinesterase (AChE) small molecule antagonists: enzyme-based qHTS assay (AID 1347397; calls by dose curve; also: nearly all actives have a fitted effect of over 55% in size; also: potency is read from the fitted curve at half-maximal effect). The note with it: Potency: AChE enzyme activity inhibition; outcome: AChE enzyme activity inhibition. In a few lines: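 Recombinant human AChE (50 mU/mL) preincubated with compound 30 min at room temperature; acetylthiocholine plus DTNB then added, and thiocholine formation read colorimetrically after 10 min at room temperature. DMSO served as vehicle control.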

Test [6] shares this target. Kind of test: Acetylcholinesterase (AChE) small molecule antagonists: fluorescence cell-based qHTS assay (AID 1347398; calls by dose curve; also: nearly all actives have a fitted effect of over 50% in size; also: potency is read from the fitted curve at half-maximal effect). As to conditions: Potency: AChE activity; outcome: AChE activity. In a few lines:
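SH-SY5Y cells (2000/well), attached overnight, incubated with compound 30 min at 37 C. Acetylthiocholine plus Thiolite Green then added for 40 min at room temperature. Thiocholine fluorescence (Ex/Em 490/520 nm) reports cellular AChE activity.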

Test [7] shares this target. Kind of test: Acetylcholinesterase (AChE) small molecule antagonists: enzyme-based qHTS assay with human liver microsomes (AID 1347399; calls by dose curve; also: nearly all actives have a fitted effect of over 60% in size). The note with it: Potency: qHTS inhibition; outcome: qHTS inhibition. Summed up: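 Recombinant human AChE (50 mU/mL in the enzyme mix) and human liver microsomes (0.25 mg/mL final) were preincubated with compound and NADPH (0.25 mg/mL final) for 30 min at 37 C. Acetylthiocholine/DTNB was then added; thiocholine was read colorimetrically after 10 min at room temperature.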

The target in test [8] is Cytochrome P450 2D6 (Homo sapiens) (UniProt P10635). The test can be described thus: Cytochrome P450 Family 2 Subfamily D Member 6 (CYP2D6) small molecule antagonists: luciferase reporter qHTS assay (AID 1671196). Also: nearly all actives have a fitted effect of over 50% in size. Also: potency is read from the fitted curve at half-maximal effect. As to activity change, negative = inhibition: series mostly up to about 120 µM. In a few lines:
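Cell-free P450-Glo system: CYP2D6 with proluciferin substrate was pre-incubated with compound for 10 min, then reacted with NADPH regeneration for 1 h at room temperature. Luciferin product was detected after 20 min, and data were reported as relative luminescence units.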
A general note: Reporter assays use an easily measured gene product as a stand-in for the process of interest.

Test [9] has as its target Cytochrome P450 2C19 (Homo sapiens) (UniProt P33261). Kind of test: Cytochrome P450 Family 2 Subfamily C Member 19 (CYP2C19) small molecule antagonists: luciferase reporter qHTS assay (AID 1671197). Also: nearly all actives have a fitted effect of over 65% in size. Also: potency is read from the fitted curve at half-maximal effect. As to activity change, negative = inhibition: series mostly up to about 120 µM. In a few lines:
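Quantitative high-throughput screen of the Tox21 library using CYP2C19 with proluciferin substrate. Reaction: NADPH regeneration, 37C, 1 h, after 10 min compound preincubation at room temperature. Readout: luminescence.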

Test [10] concerns the target Cytochrome P450 2C9 (Homo sapiens) (UniProt P11712). The test can be described thus: Cytochrome P450 Family 2 Subfamily C Member 9 (CYP2C9) small molecule antagonists: luciferase reporter qHTS assay (AID 1671198). Also: nearly all actives have a fitted effect of over 50% in size. Also: potency is read from the fitted curve at half-maximal effect. As to activity change, negative = inhibition: series mostly up to about 120 µM. Summed up:
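P450-Glo proluciferin substrate with CYP2C9 enzyme; 10 min RT preincubation, then NADPH regeneration 1 h at 37C; luciferin detection reagent 20 min RT, luminescence in relative luminescence units.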

In test [11] the target is Cytochrome P450 1A2 (Homo sapiens) (UniProt P05177). The test can be described thus: Cytochrome P450 Family 1 Subfamily A Member 2 (CYP1A2) small molecule antagonists: luciferase reporter qHTS assay (AID 1671199). Also: nearly all actives have a fitted effect of over 50% in size. Also: potency is read from the fitted curve at half-maximal effect. As to activity change, negative = inhibition: series mostly up to about 120 µM. In a few lines: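 P450-Glo CYP1A2 enzyme–proluciferin substrate mix with compound 10 min at room temperature, then NADPH regeneration 1 h at room temperature. Luciferin detection reagent added, luminescence read after 20 min; furafylline positive control.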

The target in test [12] is Voltage-gated inwardly rectifying potassium channel KCNH2 (Homo sapiens) (UniProt Q12809). The test can be described thus: Human Ether-a-go-go-Related Gene (hERG) channel small molecule antagonists: fluorescence cell-based qHTS assay (AID 1671200). Also: nearly all actives have a fitted effect of over 50% in size. Also: potency is read from the fitted curve at half-maximal effect.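 As to activity change, negative = inhibition: hERG-expressing U2OS cells given a thallium stimulus after FluxOR II dye loading; series mostly up to about 77 µM.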 In a few lines:
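Quantitative HTS in hERG-U2OS cells: thallium entry through the channel reports activity, read as continuous 480/540 nm fluorescence over 2 min after stimulus addition.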

The target in test [13] is Cytochrome P450 3A4 (Homo sapiens) (UniProt P08684). The test can be described thus: Cytochrome P450 Family 3 Subfamily A Member 4 (CYP3A4) small molecule antagonists: luciferase reporter qHTS assay (AID 1671201). Also: nearly all actives have a fitted effect of over 50% in size. Also: potency is read from the fitted curve at half-maximal effect. As to activity change, negative = inhibition: series mostly up to about 120 µM. Summed up:
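Inhibition of CYP3A4 is measured as loss of light: the enzyme converts a proluciferin substrate to luciferin, detected luminescently. Reaction ran 1 h at room temperature with NADPH regeneration after a 10 min compound preincubation.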

The nature of test [14]: Human pregnane X receptor (PXR) small molecule agonists, qHTS cell viability counter screen (AID 1346977). Also: nearly all actives have a fitted effect of over 50% in size. Also: potency is read from the fitted curve at half-maximal effect. Summed up: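 Measures live-cell protease fluorescence (CellTiter-Fluor) in PXR-Luc HepG2 cells treated 24hr with compounds at 37C. Cells had 5hr to attach before pin transfer of DMSO solutions.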
The target in test [15] is Acetylcholinesterase (Homo sapiens) (UniProt P22303). The test can be described thus: Acetylcholinesterase (AChE) small molecule antagonists: colormetric cell-based qHTS assay (AID 1347395; calls by dose curve; also: nearly all actives have a fitted effect of over 30% in size). In a few lines:
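Endogenous AChE of human neuroblastoma SH-SY5Y cells was measured with an Ellman-type DTNB/acetylthiocholine mix. Compound pretreatment lasted 30 min at 37 C; substrate reaction ran 90 min at 37 C.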

The target in test [16] is Nuclear receptor subfamily 1 group I member 2 (Homo sapiens) (UniProt O75469). The test can be described thus: CYP3A4 induction through human pregnane X receptor (PXR) by small molecules, qHTS assay (AID 1346984). Also: nearly all actives have a fitted effect of over 40% in size. Summed up: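 DPX-2 HepG2 cells carrying a PXR response element and CYP3A4-promoter luciferase construct, treated with compounds 24 hr at 37C. Then P450-Glo CYP3A4 Luciferin-IPA substrate (3uM final) for 3 hr at 37C, One-Glo added, luminescence read.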

For test [17] the target is unchanged. The test can be described thus: Human pregnane X receptor (PXR) activation by small molecules, qHTS assay (AID 1346985). Also: nearly all actives have a fitted effect of over 40% in size. Summed up: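 DPX-2 cells (HepG2 co-transfected with a PXR response element and a CYP3A4-promoter luciferase construct) were seeded at 2,000 per well, rested 5 hr at 37C, then exposed to DMSO-dissolved compounds for 24 hr. Activation was read as luciferase luminescence.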

A short description of test [18]: Caspase-3/7 induction in HepG2 cells by small molecules, qHTS assay (AID 1346978). Also: nearly all actives have a fitted effect of over 15% in size. In a few lines: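 Wild-type HepG2 cells, 2,000/well, settled 5 hr at 37 C and 5% CO2, then compound-treated for 17 hr; caspase-3/7 activity read by luminescent Caspase-Glo 3/7 after 30 min at room temperature.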
Test [19] concerns the target Nuclear receptor subfamily 1 group I member 2 (Rattus norvegicus) (UniProt Q9R1A7). The test can be described thus: Rat pregnane X receptor (rPXR) activation by small molecules, qHTS assay (AID 1346983). Also: nearly all actives have a fitted effect of over 20% in size. The note with it: rPXR luciferase reporter cells, One-Glo luminescence, 24 h; stronger effect = higher value. In a few lines: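 Cell-based rPXR activation assay: rPXR cells, 2,000 per well, rested 5hr at 37 C, then exposed to compounds in DMSO for 24 hr at 37 C. Luciferase activity read by One-Glo luminescence after 30 min at room temperature.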

Values joined by “and” are separate entries in the source; they are usually repeats but may differ in a detail not shown here. Equal values may be shown once. Records with an inconclusive call do not appear. A structure can be active in one record and inactive in another. Active and inactive are the calls of the source. Unless noted, calls follow the shape of the dose curve; as a rule, active = well fitted curve in the direction sought with a large enough effect in the repeat runs; inconclusive = weak or mixed curves; inactive = no such curve, though single readings can be large; an effect the other way counts as inactive or inconclusive.
% is scaled to controls: 0 for no effect and ±100 for the full control effect.

Chain of Cytochrome P450 2C9 (Homo sapiens) (P11712 whole entry, looked up): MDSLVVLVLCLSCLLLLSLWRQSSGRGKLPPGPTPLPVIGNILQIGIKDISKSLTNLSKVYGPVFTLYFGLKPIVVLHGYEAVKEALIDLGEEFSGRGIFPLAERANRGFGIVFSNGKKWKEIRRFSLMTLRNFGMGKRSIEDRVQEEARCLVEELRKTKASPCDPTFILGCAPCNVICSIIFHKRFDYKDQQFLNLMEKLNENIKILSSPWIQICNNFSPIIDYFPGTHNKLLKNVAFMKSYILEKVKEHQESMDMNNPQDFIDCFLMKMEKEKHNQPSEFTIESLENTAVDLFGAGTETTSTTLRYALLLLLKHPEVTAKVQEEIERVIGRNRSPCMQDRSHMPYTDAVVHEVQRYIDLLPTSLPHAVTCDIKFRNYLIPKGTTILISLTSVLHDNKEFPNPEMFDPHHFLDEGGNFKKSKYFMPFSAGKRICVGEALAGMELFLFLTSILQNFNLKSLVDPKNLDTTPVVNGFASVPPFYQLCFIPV
Chain of Cytochrome P450 2C19 (Homo sapiens) (P33261 whole entry, looked up): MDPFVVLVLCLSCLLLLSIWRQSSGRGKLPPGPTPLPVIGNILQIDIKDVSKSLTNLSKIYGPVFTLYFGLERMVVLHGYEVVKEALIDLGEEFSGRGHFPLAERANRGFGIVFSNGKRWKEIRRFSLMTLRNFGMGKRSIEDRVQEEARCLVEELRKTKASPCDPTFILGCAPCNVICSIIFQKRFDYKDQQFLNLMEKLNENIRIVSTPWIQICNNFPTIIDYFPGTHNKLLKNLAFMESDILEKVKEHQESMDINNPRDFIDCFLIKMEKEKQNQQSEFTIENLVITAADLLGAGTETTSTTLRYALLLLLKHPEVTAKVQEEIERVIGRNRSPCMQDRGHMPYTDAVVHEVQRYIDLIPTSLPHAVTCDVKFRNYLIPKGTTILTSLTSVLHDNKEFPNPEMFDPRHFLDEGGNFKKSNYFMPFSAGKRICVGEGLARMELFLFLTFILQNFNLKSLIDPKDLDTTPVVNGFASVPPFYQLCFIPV
Chain of Cytochrome P450 1A2 (Homo sapiens) (P05177 whole entry, looked up): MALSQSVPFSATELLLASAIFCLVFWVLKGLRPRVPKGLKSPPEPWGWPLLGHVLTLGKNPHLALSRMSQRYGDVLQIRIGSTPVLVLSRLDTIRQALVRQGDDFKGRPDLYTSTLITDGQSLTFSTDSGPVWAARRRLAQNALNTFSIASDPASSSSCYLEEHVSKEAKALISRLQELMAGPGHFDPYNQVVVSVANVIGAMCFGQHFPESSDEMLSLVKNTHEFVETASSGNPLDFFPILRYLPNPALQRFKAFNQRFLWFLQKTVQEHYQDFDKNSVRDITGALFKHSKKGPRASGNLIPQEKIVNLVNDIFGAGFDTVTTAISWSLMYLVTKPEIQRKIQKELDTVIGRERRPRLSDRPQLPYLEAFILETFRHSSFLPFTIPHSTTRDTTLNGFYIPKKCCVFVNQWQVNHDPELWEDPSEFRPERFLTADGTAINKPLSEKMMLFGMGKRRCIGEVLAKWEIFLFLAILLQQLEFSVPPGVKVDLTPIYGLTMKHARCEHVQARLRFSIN
Chain of Cytochrome P450 3A4 (Homo sapiens) (P08684 whole entry, looked up): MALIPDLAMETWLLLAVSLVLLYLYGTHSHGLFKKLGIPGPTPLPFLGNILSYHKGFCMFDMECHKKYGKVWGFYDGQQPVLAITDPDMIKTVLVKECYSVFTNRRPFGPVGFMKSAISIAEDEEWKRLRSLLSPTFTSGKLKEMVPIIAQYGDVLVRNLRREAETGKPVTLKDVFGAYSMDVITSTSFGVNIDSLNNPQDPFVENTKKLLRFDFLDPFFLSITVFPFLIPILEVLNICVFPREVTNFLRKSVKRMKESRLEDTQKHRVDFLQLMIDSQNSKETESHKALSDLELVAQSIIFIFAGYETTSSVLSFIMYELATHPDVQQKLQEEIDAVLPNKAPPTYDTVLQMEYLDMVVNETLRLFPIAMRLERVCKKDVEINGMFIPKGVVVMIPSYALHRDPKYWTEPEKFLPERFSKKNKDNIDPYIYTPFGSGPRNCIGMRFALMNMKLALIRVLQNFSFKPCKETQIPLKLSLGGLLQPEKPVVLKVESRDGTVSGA
Chain of Cytochrome P450 2D6 (Homo sapiens) (P10635 whole entry, looked up): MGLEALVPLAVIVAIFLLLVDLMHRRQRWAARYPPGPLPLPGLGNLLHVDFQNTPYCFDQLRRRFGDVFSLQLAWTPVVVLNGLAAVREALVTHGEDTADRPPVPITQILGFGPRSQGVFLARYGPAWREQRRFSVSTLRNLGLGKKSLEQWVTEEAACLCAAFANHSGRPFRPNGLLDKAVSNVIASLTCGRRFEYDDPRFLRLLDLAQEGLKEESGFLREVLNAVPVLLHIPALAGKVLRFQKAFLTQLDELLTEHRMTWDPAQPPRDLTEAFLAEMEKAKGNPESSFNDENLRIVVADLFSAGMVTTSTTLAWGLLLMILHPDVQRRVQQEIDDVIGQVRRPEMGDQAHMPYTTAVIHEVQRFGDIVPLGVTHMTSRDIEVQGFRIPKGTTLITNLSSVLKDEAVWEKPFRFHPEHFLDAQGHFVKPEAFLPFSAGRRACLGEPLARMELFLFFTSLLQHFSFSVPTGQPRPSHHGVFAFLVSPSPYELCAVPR
Chain of Acetylcholinesterase (Homo sapiens) (P22303 whole entry, looked up): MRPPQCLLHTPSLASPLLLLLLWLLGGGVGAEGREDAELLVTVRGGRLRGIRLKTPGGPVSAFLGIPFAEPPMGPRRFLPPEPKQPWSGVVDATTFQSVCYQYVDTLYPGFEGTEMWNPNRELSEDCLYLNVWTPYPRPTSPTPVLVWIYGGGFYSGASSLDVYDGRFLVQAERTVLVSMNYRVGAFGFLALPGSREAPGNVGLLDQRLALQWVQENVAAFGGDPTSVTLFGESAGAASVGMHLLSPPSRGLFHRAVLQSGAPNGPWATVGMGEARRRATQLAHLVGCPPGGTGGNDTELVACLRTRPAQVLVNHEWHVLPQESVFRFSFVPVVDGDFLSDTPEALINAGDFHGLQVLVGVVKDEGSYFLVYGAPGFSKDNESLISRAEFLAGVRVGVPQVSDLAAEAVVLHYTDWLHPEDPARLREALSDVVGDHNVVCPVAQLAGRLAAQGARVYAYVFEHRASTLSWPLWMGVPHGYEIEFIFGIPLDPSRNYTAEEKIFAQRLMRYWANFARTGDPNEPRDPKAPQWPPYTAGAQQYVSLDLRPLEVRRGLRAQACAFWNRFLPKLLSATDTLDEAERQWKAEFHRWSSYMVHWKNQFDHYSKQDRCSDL
Chain of Nuclear receptor subfamily 1 group I member 2 (Homo sapiens) (O75469 whole entry, looked up): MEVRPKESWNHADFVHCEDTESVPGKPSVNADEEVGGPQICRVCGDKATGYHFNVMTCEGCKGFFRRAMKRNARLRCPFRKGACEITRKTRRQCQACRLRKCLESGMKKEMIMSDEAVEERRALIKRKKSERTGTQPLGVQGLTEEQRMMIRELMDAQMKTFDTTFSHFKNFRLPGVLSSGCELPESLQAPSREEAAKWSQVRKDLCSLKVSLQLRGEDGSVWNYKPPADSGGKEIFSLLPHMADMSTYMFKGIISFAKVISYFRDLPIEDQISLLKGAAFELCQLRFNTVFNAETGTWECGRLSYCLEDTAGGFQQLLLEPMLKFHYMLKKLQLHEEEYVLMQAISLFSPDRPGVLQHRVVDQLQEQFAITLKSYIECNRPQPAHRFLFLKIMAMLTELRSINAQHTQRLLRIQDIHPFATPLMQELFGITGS
Chain of Voltage-gated inwardly rectifying potassium channel KCNH2 (Homo sapiens) (Q12809 whole entry, looked up): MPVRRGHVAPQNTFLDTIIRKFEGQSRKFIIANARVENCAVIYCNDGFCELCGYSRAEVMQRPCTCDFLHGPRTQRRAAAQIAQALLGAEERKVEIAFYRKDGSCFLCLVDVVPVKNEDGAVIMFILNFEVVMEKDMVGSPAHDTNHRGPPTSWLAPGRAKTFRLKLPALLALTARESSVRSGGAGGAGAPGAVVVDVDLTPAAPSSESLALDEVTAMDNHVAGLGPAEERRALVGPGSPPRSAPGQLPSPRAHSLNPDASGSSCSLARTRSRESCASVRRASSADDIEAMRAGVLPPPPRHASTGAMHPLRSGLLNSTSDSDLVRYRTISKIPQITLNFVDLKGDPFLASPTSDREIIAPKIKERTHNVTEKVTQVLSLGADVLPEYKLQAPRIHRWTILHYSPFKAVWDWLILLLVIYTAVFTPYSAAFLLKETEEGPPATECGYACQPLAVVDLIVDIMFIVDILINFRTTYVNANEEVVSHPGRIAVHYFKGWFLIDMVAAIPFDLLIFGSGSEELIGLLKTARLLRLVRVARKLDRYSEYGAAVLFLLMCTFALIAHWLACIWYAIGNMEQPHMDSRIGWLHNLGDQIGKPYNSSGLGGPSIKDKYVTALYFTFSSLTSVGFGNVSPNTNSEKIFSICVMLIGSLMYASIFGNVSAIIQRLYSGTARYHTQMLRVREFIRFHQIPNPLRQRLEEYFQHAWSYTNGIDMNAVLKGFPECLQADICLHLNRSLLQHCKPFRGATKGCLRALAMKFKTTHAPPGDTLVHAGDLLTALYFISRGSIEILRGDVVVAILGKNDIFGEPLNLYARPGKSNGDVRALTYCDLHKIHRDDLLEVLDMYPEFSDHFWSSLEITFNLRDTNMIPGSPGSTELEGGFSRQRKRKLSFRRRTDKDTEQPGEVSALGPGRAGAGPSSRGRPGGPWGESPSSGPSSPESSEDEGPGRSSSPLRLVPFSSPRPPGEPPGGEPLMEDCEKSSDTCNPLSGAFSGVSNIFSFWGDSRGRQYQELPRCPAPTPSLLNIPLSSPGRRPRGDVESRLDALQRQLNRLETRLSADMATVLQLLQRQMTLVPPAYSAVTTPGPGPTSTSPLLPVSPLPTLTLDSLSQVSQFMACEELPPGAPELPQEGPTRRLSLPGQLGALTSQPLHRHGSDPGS

`Nc1c(Br)cc(Br)c2c1C(=O)c1ccccc1C2=O`: the Potency in [1] is 14.5 µM (active); in [11], 0.168 µM (active). In [2], the caspase-3/7 activation is 3.36% [at 19 µM] (inactive). The activity change, negative = cytotoxicity in test [3] is -8.94% [at 19 µM] (inactive). Further, the activation in test [4] is 3.29% [at 19 µM] (inactive). In addition, the activity change, negative = inhibition in test [5] is 0.0969% [at 23.6 µM] (inactive); in [6] it was 2.58% [at 23.8 µM] (inactive); in [7], 0.243% [at 23.6 µM] (inactive); in [8] it was 0.314% [at 23.6 µM] (inactive); in test [9], -3.63% [at 23.6 µM] (inactive); in [10], -2.78% [at 23.6 µM] (inactive). Moreover, the activity change, negative = inhibition in test [12] is -6.02% [at 15.8 µM] (inactive); in test [13] it was 1.74% [at 23.6 µM] (inactive).

Take `Cc1ccc2c(C)cccc2c1`: the Potency entry in [14], in [2], in [4], in [15], in test [5] and in [6] was “inactive” each time. In addition, the Potency entry in test [7], in [8], in test [9], in test [10], in test [11] and in test [12] was “inactive” throughout. Further, the Potency result in test [13] is “inactive”.

For the compound `Cc1ccccc1`, the Potency entry in test [14], in test [1], in [2], in [4], in test [17] and in [15] was “inactive” throughout. Moreover, the Potency entry in [5], in test [6], in [7], in test [9], in [10] and in [11] was “inactive” each time. For the same compound, the Potency result in [12] and in test [13] was “inactive” each time. For the same compound, the call in test [16] was inactive.

For the compound `N#CC(C#N)=C(C#N)C#N`, the Potency result in test [18], in test [2], in [4], in test [15], in test [5] and in [6] was “inactive” in each case. Moreover, the Potency result in test [7] and in [12] was “inactive” throughout. For the same compound, the Potency was 58.9 µM (active) in test [9], 33.1 µM (active) in [10], 41.7 µM (active) in test [11] and 20.9 µM (active) in test [13].

Take `CCCCCCCCCCCC[N+](C)(C)CCOc1ccccc1`: the Potency is 61.1 µM (active) in [14]; 43.3 µM (active) in test [1]; 61.1 µM (active) in test [3]; 63.3 µM (active) in test [5]; 35.6 µM (active) in [6]; 3.56 µM (active) and 4.36 µM (active) in test [8]. Moreover, the Potency in test [9] was 56.4 µM (active); in test [10] it was 63.3 µM (active); in test [11], 79.7 µM (active) and inactive; in test [12], 776 nM (active) and 1.34 µM (active). The Potency result in test [2], in test [15], in test [7] and in test [13] was “inactive” throughout. Moreover, the max activation in [19] is -6.32% (inactive).

As for `NC(=S)c1c(Cl)cccc1Cl`, the Potency result in test [14], in test [2], in test [3], in [4], in [15] and in test [5] was “inactive” in each case. Further, the Potency result in [6], in [7], in [8], in test [9] and in test [12] was “inactive” in each case. In addition, the Potency in test [11] and in test [13] was 28.3 µM (active) throughout.

Turning to `O=P(OCC(Br)CBr)(OCC(Br)CBr)OCC(Br)CBr` (stereo not drawn), the Potency entry in test [18], in test [2], in [3], in test [15], in test [5] and in [6] was “inactive” throughout. For the same compound, the Potency entry in [7] was “inactive”. In addition, the Potency is 69.5 µM (active) in [1]; 55.2 µM (active) and 51.7 µM (active) in [4]; 3.6 µM (active) and 4.25 µM (active) in test [9]; 16.1 µM (active) and 16.9 µM (active) in [10]; 7.19 µM (active) and 9.52 µM (active) in test [11]; 12.5 µM (active) and 18.5 µM (active) in [12]. For the same compound, in test [13], the Potency is 2.55 µM (active) and 7.56 µM (active).

As to `CCCN(CCC)C(=O)Cc1c(-c2ccc(Cl)cc2)nc2ccc(Cl)cn12`, the Potency entry in test [14], in test [2], in test [15], in test [5], in test [6] and in [7] was “inactive” in each case. Also, the Potency in [10] is 9.77 µM (active); in [11] it was 16.2 µM (active).
